Data on 69 compounds can be found in ChEMBL document CHEMBL4513160, “CO-ADD screening of MMV (CH) - Small Polar Library”.

Structures are written as SMILES. The whole screen tested about 18,000 compounds, of which fewer than 10 showed an effect of 50% or more. A selection follows.

For this assay, the system named is Pseudomonas aeruginosa. Briefly: Antibacterial activity against Pseudomonas aeruginosa PAO397 [PAO1 d(mexAB-oprM) d(mexCD-oprJ) d(mexEF-oprN) d(mexJKL) d(mexXY) d(opmH)] (CO-ADD:GN_211); MIC in CAMBH media using NBS plates, by OD(600). As to conditions: Concentration 300 ug.mL-1, ASSAY_TEST Inhibition of Bacterial Growth, detection method Absorption (OD600), MEDIA CAMHB, plate type 384well, CORNING #3640, time 18 hr. The assay is classed as functional.
With `O=C(NC(C1CCNCC1)[C@H]1C[C@H](O)C1)C1(CO)CC1` (some centres undefined), the Inhibition amounted to 10.73%.

For the compound `CCOc1cccc(NC(=O)c2ccc(C)[nH]c2=O)n1`, the Inhibition came out at 14.98%.

Take `CN1Cc2cccn2CC1CNC(=O)NC1CCCC1` (centres undefined): the Inhibition amounted to -13.25%.

Regarding `CC(CN)N(C)C(=O)c1ccccc1Br` (centres undefined), the Inhibition is 12.75%.

For the compound `COC(=O)CNC(=O)CSc1nc(C)cc(C)c1C#N`, the Inhibition is recorded as -8.27%.

For `Cc1ncccc1CN1CCCCC1(C)C(N)=O` (centres undefined), the Inhibition is recorded as -20.64%.

Turning to `NC(=O)CCC1CCNCC1`, the Inhibition is -8.79%.

On to `Cn1nc(C(F)(F)F)c(Cl)c1C(=O)N[C@@H]1CCNC1`, for which the Inhibition was 31.11%.

Turning to `Cc1ccccc1CN1CCCN(CCC(N)=O)CC1`, the Inhibition is listed as -4.93%.

On to `CC(=O)NC1CCN(Cc2ccc(F)c(F)c2)CC1`, for which the Inhibition stood at -27.6%.

Turning to `COc1ccc(C(N)c2ccncc2)cc1` (centres undefined), the Inhibition is on record as -28.12%.

Regarding `CC(C)NC(=O)CNC(=O)c1cc2cc(F)ccc2[nH]1`, the Inhibition was -6.73%.

As for `N#Cc1ccc(CN)cc1F`, the Inhibition is listed as 2.48%.

Turning to `COc1cccc(CN(C)CCN(C)C)c1OC`, the Inhibition stood at 12.2%.

For `OCCCNc1cccc(Cl)c1-n1cccn1`, the Inhibition was -33.42%.

With `CCCOc1cccc(NCCCS(C)(=O)=O)c1`, the Inhibition was found to be 1.09%.

Consider `CC(C)OCC(O)CN1CCc2ccc(O)cc2C1` (centres undefined), for which the Inhibition is reported as -14.27%.

For `c1ccc(C2=NCCN2)nc1`, the Inhibition was 8.57%.

Regarding `CC1CN(c2cc(CN)ccn2)CCO1` (centres undefined), the Inhibition turned out to be 10.77%.

In the case of `O=C(c1ccsc1)N1CCCN(c2cccnn2)CC1`, the Inhibition is on record as 0.34%.

Turning to `Cc1cc(N(C)C)nc(N2CCCC2C(=O)N(C)C)n1` (centres undefined), the Inhibition is -8.5%.

Regarding `CN(c1ccccc1C(N)=O)S(=O)(=O)c1cccs1`, the Inhibition was -71.82%.

In the case of `COCCNC(=O)NCCc1ccc(C)c(OC)c1`, the Inhibition came out at 7.38%.

`NC(=O)CN1CCC(NC(=O)c2cc(Br)c[nH]2)CC1`: the Inhibition was determined as 14.11%.

In the case of `COc1nc(C)ccc1C#N`, the Inhibition is given as 11.86%.

As to `CC(=O)NC(CC(=O)N1CCCC1)c1ccc(Cl)cc1` (centres undefined), the Inhibition is -24.39%.

In the case of `CC(C)(C)C(=O)Nc1ccc(N2CCNC(=O)C2)cc1`, the Inhibition is on record as 7.8%.

Regarding `CN1CCN(C(N)=O)C(c2ccccc2)C1` (centres undefined), the Inhibition is 4.12%.

Regarding `N#Cc1ncc(Cl)cc1Cl`, the Inhibition is 28.39%.

In the case of `CCn1cnnc1CNC(=O)c1cccc(N(C)C)c1`, the Inhibition was determined as -1.56%.

For the compound `Cc1cc(C)cc(OCC(=O)N2CCNCC2)c1`, the Inhibition was -0.07%.

With `COc1ccc(C(=O)N2C[C@@H](CO)[C@H](N(C)C)C2)cn1`, the Inhibition is -8.8%.

`NCCCc1cn[nH]c1`: the Inhibition is 12.47%.

In the case of `O=C(Cn1cc(Br)cn1)NC1CCc2nccn2C1` (centres undefined), the Inhibition turned out to be -4.73%.

On to `NC(=O)C1CCN(C(=O)C2CCCO2)CC1` (centres undefined), for which the Inhibition is given as -13.49%.

With `O=C(NCc1nnc2n1CCC2)Nc1cn[nH]c1`, the Inhibition is 21.21%.

`COCCCOc1cnc(C#N)cn1`: the Inhibition was -8.76%.

For the compound `CN1N=C(C(=O)Nc2ccc(Cl)cn2)CCC1=O`, the Inhibition is reported as 8.23%.

For the compound `Cc1cc(NC(=O)NCC2CCN(CCO)CC2)no1`, the Inhibition is 13.32%.

Consider `CCOCC(=O)N(C)Cc1cccc2cnccc12`, for which the Inhibition is recorded as -38.69%.

On to `CC1(C)C(=O)NCCN1S(=O)(=O)c1ccccc1`, for which the Inhibition is -8.7%.

Regarding `Cc1csc(N2CCCN(C(=O)c3cnsn3)CC2)n1`, the Inhibition was found to be -3.72%.

As for `NC(=O)NCC1CCN(Cc2ccccc2)C1` (centres undefined), the Inhibition was -16%.

In the case of `CN(c1ccc(O)cc1)S(=O)(=O)c1ccco1`, the Inhibition was -8.79%.

Take `COCC(=O)Nc1cccc(CN2CCCC2)c1`: the Inhibition is recorded as -2.77%.

For the compound `CC(O)CCS(C)(=O)=O` (centres undefined), the Inhibition is reported as 4.88%.

On to `CC(C)C(=O)NCc1ccnc(-n2cccn2)c1`, for which the Inhibition is on record as 10.08%.

In the case of `CCC[C@H]1CN(C(=O)c2csc(NC)n2)C[C@@H]1N`, the Inhibition was determined as 2.64%.

As to `Nc1ncccc1CN1CCc2ccccc2CC1`, the Inhibition came out at 7.61%.

For `NS(=O)(=O)CC1CCCN1CCSc1ccccc1` (centres undefined), the Inhibition is given as -5.99%.

With `CO[C@H]1CNCC1NC(=O)Cc1ccc(F)cc1F` (some centres undefined), the Inhibition was found to be 11.48%.

For `CCN1CCN(CC(=O)Nc2ccc(C)cc2C)CC1`, the Inhibition is recorded as -4.07%.

Consider `CC1(C)Cc2cccc(OCCN)c2O1`, for which the Inhibition is on record as -35.66%.

As to `CCN(Cc1[nH]cnc1C)C1CCS(=O)(=O)C1` (centres undefined), the Inhibition worked out at 6.36%.

Regarding `CN1CCC(CN(C)Cc2cncs2)C1` (centres undefined), the Inhibition came to 2.31%.

In the case of `COC(=O)CN1CCCC1=O`, the Inhibition is reported as 5.23%.

Turning to `Cc1ccccc1OCCN1CCC(C(N)=O)CC1`, the Inhibition amounted to 0.98%.

As to `COc1ccc2c(c1)[C@@H](O)CCC2`, the Inhibition was -31.22%.

As for `N#CCSCC(=O)NCc1ccccc1F`, the Inhibition was -29.21%.

On to `COc1ccc(CNc2ccncc2F)cc1C#N`, for which the Inhibition is on record as -8.23%.

In the case of `COc1ccccc1OCC(C)N` (centres undefined), the Inhibition amounted to 15.24%.

As to `CS(=O)(=O)N1CCCC(C(=O)Nc2cccnc2O)C1` (centres undefined), the Inhibition is on record as 14.72%.

Turning to `CSc1ncccc1C(=O)N1CCCC(C)(C#N)C1` (centres undefined), the Inhibition was -17.22%.

`COc1cc(F)c(S(=O)(=O)N(C)CC(N)=O)cc1OC`: the Inhibition is recorded as 33.48%.

Take `c1nsnc1-c1nc(C2CCCO2)no1` (centres undefined): the Inhibition amounted to -21.13%.

Turning to `NC1CCCN(c2noc(-c3ccccc3)n2)CC1` (centres undefined), the Inhibition is recorded as 0.95%.

For the compound `CCn1ccc(C(=O)NCc2ccco2)n1`, the Inhibition is 2.87%.

`OCc1ccncc1NCC1CCOCC1`: the Inhibition is recorded as 8.94%.

Take `CC(C#N)CNC(=O)c1c(O)cc(F)cc1F` (centres undefined): the Inhibition is 13.91%.

One may read the Inhibition as the relative decrease from the control value, in per cent.
